# Source: PubChem BioAssay (NCI)
# This is part of a sample that, as a whole, favours compounds with a hit. Of some 83,000 tested, about 20% had one in any assay.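 Testing used 96-well plates and a 48-hour single-concentration exposure. Example: -40 means 40% of the starting cells died.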 Activity calls are given as the source filed them. Rule for the calls: active = growth percent below 10; inactive = the rest.
# Test system: SF-295 CNS
# Test: NCI-60 one-dose screen, 48 h (100 = growth as untreated, 0 = no growth, -100 = all killed)
# Conditions: 10 µM unless noted
row,Compound,growth
1,C/C(=N\N=C1/C(=O)Nc2ccc(Cl)cc21)c1ccc2c(c1)Nc1ccccc1S2,-27.4% (active)
2,CCCSc1nc(NCCc2c[nH]c3ccccc23)c(C#N)c(-c2ccc(F)cc2)n1,41.2% (inactive)
3,COc1cc(C2CC(c3cc(OC)c(OC)c(OC)c3)=NN2C(C)=O)ccc1OCc1ccccc1 (stereo not drawn),24.6% (inactive)
4,Cc1cc2c(cc1Cl)C(=O)/C(=C/c1ccccc1)O2,24.9% (inactive)
5,COc1ccc2[nH]cc(-c3nc(N)nnc3-c3cn(C)c4ncccc34)c2c1,39.9% (inactive)
6,Cc1ccc(C(=O)CSc2nc3ccc(F)cc3c(=O)n2-c2ccc(Cl)cc2)cc1,4.69% (active)
7,CCCCSc1nc(NCCc2c[nH]c3ccccc23)c(C#N)c(-c2ccccc2)n1,48.4% (inactive)
8,Cn1cc(-c2nc(N)nnc2-c2c[nH]c3ccc(Br)cc23)c2cccnc21,18.1% (inactive)
9,CN(C)CCOc1ccc(C(=O)C2[C@H](c3ccc(Cl)cc3)[C@@H](c3ccccc3)NC23C(=O)Nc2ccc(Br)cc23)cc1 (stereo partly drawn),-53.4% (active)
10,CN1CCN(/C(=N\c2sc(-c3ccccc3)nc2-c2ccccc2)c2ccccc2)CC1,87.6% (inactive)
11,CCCSc1nc(NCCc2c[nH]c3ccccc23)c(C#N)c(-c2ccccc2)n1,72.6% (inactive)
12,CCN(CC)c1ccnc(CNCCSC(c2ccccc2)(c2ccccc2)c2ccc(OC)cc2)c1,-93.7% (active)
13,COc1cc2oc(-c3cccc(C(=O)Nc4cccc([N+](=O)[O-])c4)c3)cc(=O)c2c(OC)c1OC,-0.211% (active)
14,O=C(COc1ccc(NC(=O)Nc2ccc(Cl)c(Cl)c2)cc1)N=Nc1c(O)[nH]c2ccc([N+](=O)[O-])cc12,53.1% (inactive)
15,COc1cc(-c2nc3cc(Cl)c(Cl)cc3[nH]2)ccc1OCc1nnc(-c2cccs2)o1,31.9% (inactive)
16,CCCCCCCCc1ccc(C(=O)Nc2ccc(C)cc2C(=O)O)cc1C,73.6% (inactive)
17,CCOP(=O)(OCCCl)c1nc(-c2ccc(C)cc2)oc1NCc1ccccc1 (stereo not drawn),79.9% (inactive)
18,NS(=O)(=O)c1ccc(N=Nc2c(O)n(CC(=O)Nc3ccccc3)c3ccccc23)cc1,13.3% (inactive)
19,CC1(C)CC[C@]2(C(=O)Nc3ccccc3)CC[C@]3(C)C(=CCC4[C@@]5(C)C[C@@H](O)[C@H](O)[C@@](C)(CO)C5CC[C@]43C)C2C1 (stereo partly drawn),50.4% (inactive)

row,Compound,growth
1,COc1ccccc1C(=O)NN1C(=O)/C(=C/C2=Cc3ccccc3OC2)SC1=S,109% (inactive)
2,COc1ccc(NC(=O)[C@H](CO)NC(=O)OC(C)(C)C)cc1C(=O)Nc1cccc(C2CC(=O)c3c(cc(OC)c(OC)c3OC)O2)c1 (stereo partly drawn),69.1% (inactive)
3,COc1ccc(C2(SCCNCc3cc(N(C)C)ccn3)c3ccccc3C=Cc3ccccc32)cc1,1.44% (active)
4,COc1ccc2[nH]c(O)c(N=NC(=O)COc3ccc(NC(=O)Nc4ccccc4)cc3)c2c1,41.7% (inactive)
5,COc1cc(/C=C/C(=O)c2ccc(C)cc2)ccc1Oc1nc(Nc2ccc(F)cc2)nc(N(C)C)n1,30% (inactive)
6,CCN(CC)CCOc1ccc(Nc2ncc3cc(-c4ccc(O)c(C#N)c4)c(=O)n(C)c3n2)cc1,90.8% (inactive)
7,CC(/C=C1\SC(=S)N(CCCC(=O)NC(CC(C)C)C(=O)O)C1=O)=C\c1ccccc1 (stereo not drawn),97.4% (inactive)
8,COc1cc2c(c(OC)c1OC)C(=O)CC(c1cccc(NC(=O)c3cc(N)ccc3Cl)c1)O2 (stereo not drawn),78.9% (inactive)
9,CC(=O)OC[C@@]1(C)C2CC[C@]3(C)C(CC=C4C5CC(C)(C)CC[C@]5(C(=O)Nc5cccc(C)c5)CC[C@]43C)[C@@]2(C)C[C@@H](OC(C)=O)[C@@H]1OC(C)=O (stereo partly drawn),27.4% (inactive)
10,CCCCc1c(Nn2cnnn2)no[n+]1[O-],56.9% (inactive)
11,CC(C)Sc1nc(NCCc2c[nH]c3ccccc23)c(C#N)c(-c2ccc(F)cc2)n1,49.4% (inactive)
12,C=C1CCC2C3(C)COC(c4ccc(F)cc4)OC3CCC2(C)C1CC(O)C1=CCOC1=O (stereo not drawn),64.7% (inactive)
13,NS(=O)(=O)c1ccc(N=Nc2c(O)n(CC(=O)Nc3ccccc3Cl)c3ccccc23)cc1,15.1% (inactive)
14,Cc1ccccc1[C@H]1C(C(=O)c2ccc(Cl)cc2)C2(N[C@@H]1c1ccccc1)C(=O)Nc1ccc(Cl)cc12 (stereo partly drawn),-22.5% (active)
15,CCCCCCCCc1ccc(S(=O)(=O)Nc2ccc(CC)cc2C(=O)O)cc1,81.2% (inactive)
16,CCC(C)(C)c1ccc(OCCCCN2CCN(c3ccncc3)CC2)cc1,-35.6% (active)
17,COc1ccc(C(=O)/C=C/c2ccc(Oc3nc(Nc4ccc(F)cc4)nc(N(C)C)n3)c(OC)c2)cc1,51.5% (inactive)
18,S=c1c2ccccc2nc2n1CCc1c-2[nH]c2ccccc12,63.4% (inactive)
19,CCOC(=O)COc1c(OC)c(OC)cc2oc(-c3cccc(C(=O)Nc4ccc(Cl)cc4)c3)cc(=O)c12,38.2% (inactive)
